Screening results (PubChem)
Shown are actives, neighbours in structure and some others; about 3.5% of the full set was active somewhere.
GPR151 ag = activates the human receptor GPR151 | Q8TDV0 | PathHunter beta-arrestin GPR151 cells, luminescence | activation, % at 11.2 µM | actives 1% (n = 650,000); in the data active = activation above about 4.9%
TEAD-YAP block = TEAD-YAP interaction inhibition; HEK-TIYL cells, TEAD-Gal4/YAP UAS-luciferase luminescence; inhibition, % at 9.12 µM; actives 1.4% (n = 640,000); AID 1259422; in the data active = inhibition above about 32%
FBW7 act = human FBW7 E3 ligase activation, primary screen. AID 1259310. AlphaScreen FBW7–phospho-cyclin E peptide binding, activator screen. normalized activity (activation), % at 26.1 µM. actives 0.13% (n = 650,000); in the data active = normalized activity above about 1.9%;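 note: purified mutant Fbw7 with reduced substrate affinity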
MITF primary = human MITF inhibition, primary screen. AID 1259374. inhibition, % at 2.6 µM. actives 0.91% (n = 650,000). O75030. AlphaScreen MITF homodimerization, bead proximity signal; in the data active = inhibition above about 50%
Target sequence (O75030 whole entry, looked up): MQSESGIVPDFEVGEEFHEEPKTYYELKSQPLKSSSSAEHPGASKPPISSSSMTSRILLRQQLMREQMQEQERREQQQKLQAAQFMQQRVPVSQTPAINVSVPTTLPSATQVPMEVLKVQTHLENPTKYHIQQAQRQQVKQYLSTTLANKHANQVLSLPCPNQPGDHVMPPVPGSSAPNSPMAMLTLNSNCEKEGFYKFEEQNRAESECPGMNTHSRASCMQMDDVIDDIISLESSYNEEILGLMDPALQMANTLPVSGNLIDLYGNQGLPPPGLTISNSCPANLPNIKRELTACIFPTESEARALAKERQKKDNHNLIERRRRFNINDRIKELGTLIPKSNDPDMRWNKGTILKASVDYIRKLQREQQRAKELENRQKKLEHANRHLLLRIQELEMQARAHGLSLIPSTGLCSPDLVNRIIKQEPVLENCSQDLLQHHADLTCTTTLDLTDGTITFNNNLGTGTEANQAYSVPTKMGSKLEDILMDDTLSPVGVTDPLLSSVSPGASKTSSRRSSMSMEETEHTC
MITF inh conf = human MITF inhibition, confirmation; shares compounds with MITF primary; AlphaScreen MITF homodimerization, biotin/His-MITF beads; inhibition, % at 2.6 µM; actives 16% (n = 4,700); AID 1259372;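 active = inhibition above a cutoff derived from the DMSO control wells, cut at about 28% in these data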;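 note: inhibitors lower the bead chemiluminescence by keeping MITF from dimerizing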
AS interf DR = counter-screen: compounds optically interfering with AlphaScreen; shares compounds with MITF primary; AlphaScreen optical interference counterscreen, cell-free; IC50, µM; actives 6% (n = 480); AID 1259373; call rule not given here
AS interf ctr = counter-screen: compounds optically interfering with AlphaScreen; shares compounds with MITF primary; LysRS AlphaScreen counterscreen, signal interference, triplicate; inhibition, % at 2.6 µM; actives 7.6% (n = 4,700); AID 1259376;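 active = inhibition above a cutoff derived from the DMSO control wells, cut at about 30% in these data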
Large screens that a line does not name were inactive (follow-up assays come after a bar, where shown).

O=C(/C=C/c1ccco1)NC(=S)NNC(=O)c1ccccc1O	TEAD-YAP block 58.2, MITF primary 61.0 | MITF inh conf 66.5 | AS interf DR inactive | AS interf ctr inactive
CCn1c2ccccc2c2cc(CN3CCN(S(=O)(=O)CC)CC3)ccc21	MITF primary 53.3 | MITF inh conf inactive | AS interf ctr inactive
COc1ccc(/C=C2\NC(=S)NC2=O)cc1C	none
CC(C)c1nnc(C2CCN(C(=O)NCc3ccccc3)CC2)o1	none
O=C(CNCc1cccnc1)N(c1ccccc1)c1ccccc1	MITF primary 95 | MITF inh conf inactive | AS interf ctr inactive
CCc1nnc(NC(=O)c2sc3nc4c(cc3c2N)CCC4)s1	none
O=C(NN=C1CCCCC1)C(=O)Nc1ccc(Cl)c(Cl)c1	none
CCN(CC)c1ccc(/C=N/S(=O)(=O)c2ccc(C)cc2)cc1	none
O=C(Nc1nnc(SCc2ccccc2F)s1)c1ccc(=O)[nH]c1	none
c1cncc(CN2CCN(Cc3ccco3)CC2)c1	MITF primary 75 | MITF inh conf inactive | AS interf ctr inactive
Cc1ccc(Nc2cc(C)nn2-c2nc(C)cc(C)n2)cc1	none
O=C(Nc1ccc(/C=C/c2ccccc2)cc1)c1ccc(Br)cc1	none
CCOc1cc2oc(=O)cc(CC)c2cc1Cl	none
CCOC(=O)C1(CCc2ccccc2)CCN(Cc2cnn(C)c2C)CC1	none
Cc1ccccc1-c1ncc(CN2CCC(CO)(CCOc3ccccc3)CC2)cn1	none
c1ccc2c(OCCOCCNCCN3CCOCC3)cccc2c1	MITF primary 52.4 | MITF inh conf inactive | AS interf ctr inactive
CC1=C(C(=O)N2CCOCC2)C(c2ccc(C)cc2)NC(=S)N1 (stereo unspecified)	MITF primary 70.2 | MITF inh conf inactive | AS interf ctr inactive
N#CCCN(CC(=O)c1ccc(Br)cc1)Cc1ccco1	MITF primary 63 | MITF inh conf inactive | AS interf ctr inactive
C1=CC2CC1CC2CN1CCN(Cc2ccc3c(c2)OCO3)CC1 (stereo unspecified)	MITF primary 58 | MITF inh conf inactive | AS interf ctr inactive
CCOC1(OCC)N=C(N)C2(C#N)C(c3cccc(C)c3)C12C#N (stereo unspecified)	MITF primary 56 | MITF inh conf inactive | AS interf ctr inactive
Cc1ccc(S(=O)(=O)N2CCN(Cc3cccnc3)CC2)cc1	MITF primary 83.1 | MITF inh conf inactive | AS interf ctr inactive
Clc1ccc(CN2CCN(Cc3ccco3)CC2)cc1	MITF primary 86 | MITF inh conf inactive | AS interf ctr inactive
COc1ccc(C)cc1NS(=O)(=O)c1ccc2c(c1)CCC(=O)N2	MITF primary 73 | MITF inh conf 62 | AS interf DR inactive | AS interf ctr inactive
O=S(=O)(NCC(c1ccc(F)cc1)N1CCOCC1)c1ccc2c(c1)OCCO2 (stereo unspecified)	MITF primary 55.3 | MITF inh conf inactive | AS interf ctr inactive
Cc1cc(Br)ccc1NCc1ccccn1	MITF primary 67.4 | MITF inh conf inactive | AS interf ctr inactive
O=C1CCCN1CCCNc1ccc(Cl)nn1	MITF primary 84 | MITF inh conf inactive | AS interf ctr inactive
O=C(Cc1cn(-c2ccc(Cl)nn2)c2ccccc12)NCc1ccccc1	MITF primary 71.6 | MITF inh conf inactive | AS interf ctr inactive
N#CC(C#N)=C(N)/C(C#N)=C/c1ccc([N+](=O)[O-])o1	MITF primary 84.3 | MITF inh conf 66.5 | AS interf DR inactive | AS interf ctr inactive
COc1nccnc1NS(=O)(=O)c1ccc(NC(=O)c2ccc([N+](=O)[O-])c(C)c2)cc1	MITF primary 59 | MITF inh conf 34 | AS interf DR inactive | AS interf ctr inactive
CS(=O)(=O)Nc1ccc(-c2ccnc(Nc3cccc(S(N)(=O)=O)c3)n2)cc1	none
Cc1nc(N2CCCCC2)[nH]c(=O)c1C	none
Cn1c(CC(=O)NNC(=O)Cc2coc3cc4c(cc23)CCC4)nc2ccccc21	none
COc1ccc(Br)cc1CN(CCc1ccc2c(c1)OCO2)Cc1cccnc1	MITF primary 52 | MITF inh conf inactive | AS interf ctr inactive
O=C(Cc1ccc(Cl)cc1)NCCCCNC(=O)Cc1ccc(Cl)cc1	none
CCC(=O)NC(c1cccs1)c1cc([N+](=O)[O-])c2cccnc2c1O (stereo unspecified)	none
COc1ccc(CN2CCN(Cc3ccc(C)cc3)CC2)cc1OC	MITF primary 67 | MITF inh conf inactive | AS interf ctr inactive
COCCN1C(=O)/C(=C\c2cc(C)n(-c3ccc(Cl)cc3)c2C)C(C(=O)OC)=C1C	none
CC(NC(=O)Cc1ccccc1Cl)c1ccc(F)cc1 (stereo unspecified)	MITF primary 58 | MITF inh conf inactive | AS interf ctr inactive
CC(Sc1nc(-c2ccccc2)cc(C(F)(F)F)n1)C(N)=O (stereo unspecified)	MITF primary 54.0 | MITF inh conf inactive | AS interf ctr inactive
O=C(C1c2ccccc2Oc2ccccc21)N1CCCC(c2nc(-c3cccnc3)n[nH]2)C1 (stereo unspecified)	MITF primary 62 | MITF inh conf inactive | AS interf ctr inactive
CC(NC(=O)C1CCN(Cc2ccccc2)CC1)c1ccccc1 (stereo unspecified)	MITF primary 53 | MITF inh conf inactive | AS interf ctr inactive
CC(C)[C@H](NC(=O)c1ccco1)C(=O)OCC(=O)Nc1ccccc1[N+](=O)[O-]	none
CC(NCCc1ccc(O)cc1)C(O)c1ccc(O)cc1 (stereo unspecified)	none
N#Cc1ccc(Nc2ncc(Cl)c(Nc3ccccc3C(N)=O)n2)cc1	none
OCc1ccc(-c2cnn3c(NCCc4cccnc4)ccnc23)cc1	none
COc1ccc(NC(=O)CNCCN2CCOCC2)cc1	MITF primary 93 | MITF inh conf inactive | AS interf ctr inactive
O=C(c1cccc(F)c1)N1CCN(Cc2ccc(F)cc2)CC1	MITF primary 65.8 | MITF inh conf inactive | AS interf ctr inactive
O=C(CSC1CCCC1)NCCCC(=O)Nc1cccc2cccnc12	none
c1ccc(-c2cc3c(NCCCN4CCOCC4)ncnc3s2)cc1	MITF primary 61 | MITF inh conf inactive | AS interf ctr inactive
OC(CNCC(c1ccco1)N1CCCC1)COc1ccccc1 (stereo unspecified)	MITF primary 53.7 | MITF inh conf inactive | AS interf ctr inactive
COC(=O)C(NC(=O)c1ccccc1)c1ccccc1 (stereo unspecified)	none
CN1CCN(C(=O)c2ccc(-c3nc(NCCN4CCOCC4)c4ncn(-c5ccsc5)c4n3)cc2)CC1	none
Cc1ccc(C(=O)N2CCN(C(=O)CSc3nc4ccc([N+](=O)[O-])cc4[nH]3)C2)cc1	none
